Inconclusive results are not listed. Calls of active or inactive are those of the source. Unless noted, calls come from the whole dose curve.
Assays:
[1] = Nuclear factor erythroid 2-related factor 2/antioxidant responsive element (Nrf2/ARE) small molecule agonists: luciferase reporter gene qHTS assay in human keratinocytes (AID 1919969); note: nearly all actives have a fitted effect of over 35% in size; note: potency is the fitted concentration of half-maximal effect
[2] = molecular target: Gonadotropin-releasing hormone receptor (Homo sapiens) (UniProt P30968); assay: Human gonadotropin-releasing hormone receptor (GnRHR) small molecule agonists, calcium flux assay in GnRHR-HEK293 cells (AID 1920063); note: nearly all actives have a fitted effect of over 35% in size
Method in brief: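 Intracellular calcium rise is the read-out: engineered human GnRHR HEK293 cells, dye-loaded, are exposed to DMSO-dissolved compounds and fluorescence at Ex/Em 480/540 is tracked for 3 min.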

[3] = molecular target: KiSS-1 receptor (Homo sapiens) (UniProt Q969F8); assay: Human kisspeptin (KISS1R) small molecule agonists, calcium flux assay in KISS1R-HEK293 cells (AID 1920064; active = well fitted activation curve with a large enough effect in the repeat runs)
Method in brief: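 Concentration-response testing used 15 concentrations in triplicate on human KISS1R-expressing HEK293 cells. Calcium-dependent fluorescence (Ex/Em 480/540) was followed kinetically for 3 min after compound transfer.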

[4] = G protein-coupled receptor (GPCR) small molecule agonists, calcium flux assay: HEK293 wild type cell line counter screen (AID 1920065); note: potency is the fitted concentration of half-maximal effect
Method in brief: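 Fluorescence intensity signals activation. After overnight (18 h) culture and a 1 h calcium dye load at 37 C, compounds are added by pin tool and the plate read at 480/540 nm for 3 min in 1 s steps.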

[5] = p53 small molecule agonists, cell-based qHTS assay with human liver microsomes (AID 1963577);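 note: p53 response element beta-lactamase reporter cells with liver microsomes plus NADPH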
Method in brief: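 Metabolically competent format: test substances, human liver microsomes and NADPH (both 0.5 mg/mL final) incubated with p53RE-bla cells 16 h at 37 C. Beta-lactamase reporter signal then quantified by fluorescence.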

[6] = p53 small molecule agonists, cell-based qHTS assay: qHTS cell viability counter screen (AID 1963581); note: nearly all actives have a fitted effect of over 45% in size; note: potency is the fitted concentration of half-maximal effect
Method in brief: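 Luminescence from CellTiter-Glo, reflecting ATP content, serves as the cytotoxicity measure; it is taken after the 2 h reporter substrate step in HCT-116 p53RE-bla cells dosed for 16 h at 37 C.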

[7] = molecular target: 5-hydroxytryptamine receptor 2A (Homo sapiens) (UniProt P28223); assay: 5-hydroxytryptamine receptor 2A (HTR2A) small molecule antagonists, cell-based qHTS assay (AID 1963586); note: nearly all actives have a fitted effect of over 45% in size
Method in brief: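 CHO cells stably expressing human HTR2A were plated for 18 h at 37 C, then loaded with calcium dye for 1 h. Compounds were preincubated 5 min at room temperature before DOI (4 nM solution) was added. Kinetic fluorescence was read for 3 min.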

[8] = molecular target: 5-hydroxytryptamine receptor 2A (Homo sapiens) (UniProt P28223); assay: 5-hydroxytryptamine receptor 2A (HTR2A) small molecule agonists, cell-based qHTS assay (AID 1963587); note: nearly all actives have a fitted effect of over 30% in size
Method in brief: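 Kinetic calcium-flux fluorescence (2 min, 1 sec intervals) after compound addition in agonist mode. HTR2A-CHO cells were cultured 18 h, then dye-loaded 1 h at 37 C.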

[9] = molecular target: Muscarinic acetylcholine receptor M1 (Homo sapiens) (UniProt P11229); assay: Cholinergic receptor muscarinic 1 (CHRM1) small molecule antagonists, cell-based qHTS assay (AID 1963588); note: nearly all actives have a fitted effect of over 40% in size; note: potency is the fitted concentration of half-maximal effect
Method in brief: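 Compounds were tested at 15 concentrations in three independent runs. Dye-loaded CHRM1-CHO cells were exposed 5 min at room temperature before stimulation by acetylcholine added at 50nM. Intracellular calcium was read kinetically on FDSS for 3 min.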

[10] = molecular target: Muscarinic acetylcholine receptor M1 (Homo sapiens) (UniProt P11229); assay: Cholinergic receptor muscarinic 1 (CHRM1) small molecule agonists, cell-based qHTS assay (AID 1963589); note: nearly all actives have a fitted effect of over 35% in size
Method in brief: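 Fluorescent calcium dye reports M1 activation in stably transfected CHO cells. Compounds, 15 concentrations, added after 1 h dye loading at 37 C; kinetic reading at 1 sec intervals.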

[11] = molecular target: Beta-2 adrenergic receptor (Homo sapiens) (UniProt P07550); assay: Adrenergic beta2 receptor (ADRB2) small molecule antagonists, cell-based qHTS assay (AID 1963592); note: nearly all actives have a fitted effect of over 50% in size; note: potency is the fitted concentration of half-maximal effect
Method in brief: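 Assay format: CHO-ADRB2 cells, 18-20hr seeding at 37C/5% CO2, then compound plus 1nM isoproterenol agonist mix for 0.5hr RT. Homogeneous time-resolved fluorescence cAMP detection after 1hr, expressed as 665/615 nm ratio.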

[12] = molecular target: D(2) dopamine receptor (Homo sapiens) (UniProt P14416); assay: Dopamine D2 receptor (DRD2) small molecule agonists, cell-based qHTS assay (AID 1963594); note: nearly all actives have a fitted effect of over 35% in size
Method in brief: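 cAMP accumulation in DRD2-HEK293 cells measured by HTRF after 1 h detection; compounds added 10 min before NKH477 (200nM […]) forskolin-analogue stimulation, 30 min at room temperature, with Ro20-1724 present at 0.1 mM final.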

[13] = molecular target: D(2) dopamine receptor (Homo sapiens) (UniProt P14416); assay: Dopamine D2 receptor (DRD2) small molecule antagonists, cell-based qHTS assay (AID 1963595; active = well fitted inhibition curve with a large enough effect in the signal ratio in the repeat runs, with a control signal flat; the % refers to the signal ratio)
Method in brief: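 In this cell-based antagonist screen, compounds act for 10 min at room temperature before a 30 min challenge with 12 nM quinpirole and 200 nM NKH477. cAMP is quantified by HTRF competition in DRD2-HEK293 cells containing 0.1 mM Ro20-1724.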

[14] = p53 small molecule agonists, cell-based qHTS assay with rat liver microsomes (AID 1963578); note: potency is the fitted concentration of half-maximal effect
Method in brief: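 Each plate received p53RE-bla cells, then compound, then rat liver microsomes and NADPH (both 0.5 mg/mL final). Plates were held 16 h at 37 C, and beta-lactamase activity was detected with LiveBLAzer over 2 h.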

[15] = p53 small molecule agonists, cell-based qHTS assay with human liver microsomes: qHTS cell viability counter screen (AID 1963579); note: nearly all actives have a fitted effect of over 45% in size; note: potency is the fitted concentration of half-maximal effect
Method in brief: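 Tox21 library compounds, delivered from DMSO stocks, were tested on p53RE-bla cells together with 0.5 mg/mL human liver microsomes and 0.5 mg/mL NADPH (final) over 16 h at 37 C; CellTiter-Glo luminescence served as the cytotoxicity measure.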

[16] = p53 small molecule agonists, cell-based qHTS assay with rat liver microsomes: qHTS cell viability counter screen (AID 1963580); note: nearly all actives have a fitted effect of over 45% in size
Method in brief: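 Cytotoxicity counter screen: intracellular ATP read by CellTiter-Glo luminescence in the p53 reporter wells. HCT-116 p53RE-bla cells were treated for 16 h at 37 C alongside rat liver microsomes and NADPH, each 0.5 mg/mL final.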

[17] = p53 small molecule agonists, cell-based qHTS assay (AID 1963582; active = well fitted activation curve with a large enough effect in the signal ratio in the repeat runs, not every such curve was filed as active; the % refers to the signal ratio)
Method in brief: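 After plating, p53RE-bla cells sat 5 h in the incubator; compounds or DMSO vehicle were pinned in; a 16 h incubation at 37 C followed; FRET substrate was added and, 2 h later at RT, fluorescence was measured.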

[18] = cAMP Responsive Elements (CRE) small molecule agonists, cell-based qHTS assay (AID 1963590)
Method in brief: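 Compound exposure lasted 3 h at 37 C/5% CO2 in CRE-bla HEK 293T cells grown in assay medium with 10% dialyzed FBS and 25 mM HEPES. Reporter signal came from LiveBLAzer B/G FRET substrate, 2 h, room temperature.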

[19] = cAMP Responsive Elements (CRE) small molecule antagonists, cell-based qHTS assay (AID 1963591; active = well fitted inhibition curve with a large enough effect in the signal ratio in the repeat runs, not every such curve was filed as active; the % refers to the signal ratio; note: potency is the fitted concentration of half-maximal effect)
Method in brief: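 Stimulation used NKH477 at a final 0.25 uM for 3 h in compound-treated CRE-bla HEK293T cells, seeded 18 h beforehand. Reporter activity was measured with LiveBLAzer B/G FRET substrate after 2 h at room temperature.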

[20] = molecular target: Beta-2 adrenergic receptor (Homo sapiens) (UniProt P07550); assay: Adrenergic beta2 receptor (ADRB2) small molecule agonists, cell-based qHTS assay (AID 1963593);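 note: CHO cells stably overexpressing human ADRB2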
Method in brief: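 CHO cells stably over-expressing ADRB2 were plated overnight at 37C, then dosed with compounds plus a stimulation mix containing 100uM IBMX and 25uM Ro-20-1724 for 0.5hr at room temperature. cAMP was measured by HTRF competition, 1hr.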

Measured: Potency

Sequence of 5-hydroxytryptamine receptor 2A (Homo sapiens) (P28223 whole entry, looked up): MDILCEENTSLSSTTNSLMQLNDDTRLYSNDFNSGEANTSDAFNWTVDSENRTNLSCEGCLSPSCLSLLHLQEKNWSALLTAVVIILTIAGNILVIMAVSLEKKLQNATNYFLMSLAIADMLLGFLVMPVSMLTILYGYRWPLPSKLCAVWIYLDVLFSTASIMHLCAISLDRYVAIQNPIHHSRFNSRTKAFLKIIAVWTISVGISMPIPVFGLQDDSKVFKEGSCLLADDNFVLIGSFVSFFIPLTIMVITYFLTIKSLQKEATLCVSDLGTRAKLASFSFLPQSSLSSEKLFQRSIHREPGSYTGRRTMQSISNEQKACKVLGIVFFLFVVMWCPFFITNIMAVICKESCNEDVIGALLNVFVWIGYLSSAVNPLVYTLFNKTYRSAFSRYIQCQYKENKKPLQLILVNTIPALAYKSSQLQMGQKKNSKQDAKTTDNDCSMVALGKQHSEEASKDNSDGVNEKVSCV
Sequence of Muscarinic acetylcholine receptor M1 (Homo sapiens) (P11229 whole entry, looked up): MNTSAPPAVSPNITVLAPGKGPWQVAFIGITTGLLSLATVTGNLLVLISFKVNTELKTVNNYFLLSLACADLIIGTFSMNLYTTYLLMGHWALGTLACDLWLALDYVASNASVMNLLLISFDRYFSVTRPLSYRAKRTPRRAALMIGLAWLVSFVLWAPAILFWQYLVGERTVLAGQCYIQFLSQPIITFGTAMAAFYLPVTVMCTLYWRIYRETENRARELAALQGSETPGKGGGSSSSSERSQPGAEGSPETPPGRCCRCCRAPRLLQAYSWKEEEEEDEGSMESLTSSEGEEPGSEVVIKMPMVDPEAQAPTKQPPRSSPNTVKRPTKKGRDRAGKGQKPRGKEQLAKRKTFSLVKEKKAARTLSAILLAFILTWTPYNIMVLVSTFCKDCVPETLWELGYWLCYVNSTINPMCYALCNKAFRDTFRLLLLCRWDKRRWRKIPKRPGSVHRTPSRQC
Sequence of KiSS-1 receptor (Homo sapiens) (Q969F8 whole entry, looked up): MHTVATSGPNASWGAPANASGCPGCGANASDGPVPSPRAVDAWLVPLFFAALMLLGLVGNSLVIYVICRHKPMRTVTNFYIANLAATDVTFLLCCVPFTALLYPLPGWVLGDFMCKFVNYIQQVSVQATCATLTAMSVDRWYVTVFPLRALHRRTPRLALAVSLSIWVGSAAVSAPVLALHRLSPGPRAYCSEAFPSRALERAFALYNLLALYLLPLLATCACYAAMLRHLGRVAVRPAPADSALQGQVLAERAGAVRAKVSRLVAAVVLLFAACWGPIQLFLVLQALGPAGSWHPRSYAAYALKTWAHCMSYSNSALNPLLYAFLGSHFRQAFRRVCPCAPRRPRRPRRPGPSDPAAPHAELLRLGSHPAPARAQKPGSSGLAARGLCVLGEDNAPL
Sequence of Beta-2 adrenergic receptor (Homo sapiens) (P07550 whole entry, looked up): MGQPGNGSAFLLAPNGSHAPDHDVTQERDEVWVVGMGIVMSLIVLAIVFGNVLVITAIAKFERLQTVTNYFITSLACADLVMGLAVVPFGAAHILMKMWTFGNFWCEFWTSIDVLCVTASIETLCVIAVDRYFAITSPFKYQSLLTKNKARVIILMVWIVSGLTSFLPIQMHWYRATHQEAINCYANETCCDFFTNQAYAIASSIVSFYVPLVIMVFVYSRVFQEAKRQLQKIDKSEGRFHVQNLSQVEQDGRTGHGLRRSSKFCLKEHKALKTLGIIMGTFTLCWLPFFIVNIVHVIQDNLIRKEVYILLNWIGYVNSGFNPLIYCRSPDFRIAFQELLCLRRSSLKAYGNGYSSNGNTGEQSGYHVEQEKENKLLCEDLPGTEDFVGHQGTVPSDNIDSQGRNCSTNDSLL
Sequence of Gonadotropin-releasing hormone receptor (Homo sapiens) (P30968 whole entry, looked up): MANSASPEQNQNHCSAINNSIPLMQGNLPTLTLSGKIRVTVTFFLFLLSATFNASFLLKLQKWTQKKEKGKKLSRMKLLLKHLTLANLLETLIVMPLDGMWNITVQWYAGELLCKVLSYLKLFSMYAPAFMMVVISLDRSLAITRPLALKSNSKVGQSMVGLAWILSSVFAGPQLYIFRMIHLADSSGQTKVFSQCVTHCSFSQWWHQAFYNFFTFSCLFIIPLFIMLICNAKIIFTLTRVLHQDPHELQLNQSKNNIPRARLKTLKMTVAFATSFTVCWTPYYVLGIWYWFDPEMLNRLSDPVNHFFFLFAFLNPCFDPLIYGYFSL
Sequence of D(2) dopamine receptor (Homo sapiens) (P14416 whole entry, looked up): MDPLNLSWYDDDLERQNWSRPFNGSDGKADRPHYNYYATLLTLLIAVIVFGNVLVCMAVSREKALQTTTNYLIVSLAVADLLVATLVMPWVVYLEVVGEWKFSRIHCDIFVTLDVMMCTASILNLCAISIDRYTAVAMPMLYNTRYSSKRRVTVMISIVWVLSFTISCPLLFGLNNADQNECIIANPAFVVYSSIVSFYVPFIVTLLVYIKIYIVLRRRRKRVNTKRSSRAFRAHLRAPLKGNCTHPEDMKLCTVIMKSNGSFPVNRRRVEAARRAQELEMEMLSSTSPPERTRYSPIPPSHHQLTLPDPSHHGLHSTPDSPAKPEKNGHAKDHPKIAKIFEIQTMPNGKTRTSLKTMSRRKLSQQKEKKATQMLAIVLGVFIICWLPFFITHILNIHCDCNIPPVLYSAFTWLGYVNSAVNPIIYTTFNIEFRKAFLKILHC

CCCC1C(CC)=CC(CC)=CN1c1ccccc1 (stereo unspecified)
active: [1] 61.1 µM
not listed: [14] | [15] | [16] | [17] | [18] | [19] | [20]
inactive: all other assays above

COC(=O)C1=C(C)NC(COC(N)=O)=C(C(=O)OC(C)C)C1c1cccc(Cl)c1Cl (stereo unspecified)
active: [14] 19.9 µM
not listed: [5] | [17] | [18] | [19] | [20]
inactive: all other assays above

CCC(C)(C)c1ccc(CC(C)CN2C[C@@H](C)O[C@@H](C)C2)cc1 (stereo partly specified)
active: [9] 3.65 µM
not listed: [5] | [15] | [20]
inactive: all other assays above

C=CC(=O)OCC1CC2CC1C1CCC(COC(=O)C=C)C21 (stereo unspecified)
active: [1] 24.3 µM | [15] 40.8 µM
not listed: [5] | [6] | [13] | [17] | [18] | [19]
inactive: all other assays above

Clc1ccc2nsnc2c1NC1=NCCN1
not listed: [5] | [12] | [15]
inactive: all other assays above

c1cc(OCC2CO2)cc(OCC2CO2)c1 (stereo unspecified)
active: [1] 24.1 µM
inactive: [2] | [3] | [4] | [14] | [16] | [7] | [8] | [9] | [11] | [12]

CCC1OCC(COc2ccc(Oc3ccccc3)cc2)O1 (stereo unspecified)
active: [1] 68.6 µM
not listed: [5] | [7] | [15] | [16]
inactive: all other assays above

CNCc1ccc(NC(=O)c2c[nH]c3c2C(=O)CCC3)cc1
not listed: [5] | [6] | [9] | [12] | [20]
inactive: all other assays above

CN1CC[C@H](c2c(O)cc(O)c3c(=O)cc(-c4ccccc4Cl)oc23)[C@H](O)C1
active: [1] 0.0841 µM
not listed: [5] | [15] | [16] | [17] | [18] | [19] | [20]
inactive: all other assays above

CCN(CC)CCNc1ccc(CO)c2sc3ccccc3c(=O)c12
active: [1] 11.9 µM | [19] 26.6 µM | [11] 16.8 µM
not listed: [5] | [6] | [8] | [9] | [12] | [17] | [20]
inactive: all other assays above

O=C(Nc1cccc([N+](=O)[O-])c1)c1cc2ccccc2cc1O
active: [1] 61.1 µM
not listed: [5] | [15] | [17] | [18] | [19] | [20]
inactive: all other assays above

O=[N+]([O-])c1cc(N(CCO)CCO)ccc1NCCO
not listed: [5] | [11] | [12] | [13] | [20]
inactive: all other assays above

CC(C)n1nc(-c2cc3cc(O)ccc3[nH]2)c2c(N)ncnc21
not listed: [5] | [16] | [18] | [19]
inactive: all other assays above

O=C(Nc1ccc(Cl)cc1)Nc1ccc(Cl)c(C(F)(F)F)c1
inactive: [2] | [3] | [4] | [14] | [16] | [8] | [9] | [10] | [12] | [13]
active: [1] 11.9 µM

O=C(Nc1ccccc1)c1cc(Cl)ccc1O
inactive: [2] | [3] | [5] | [8] | [9] | [10] | [12] | [13]
active: [1] 13.7 µM | [4] 12.3 µM | [6] 40.8 µM | [11] 61.1 µM

O=c1[nH]sc2ccccc12
active: [1] 12.2 µM
not listed: [5] | [8] | [11] | [12] | [15] | [16] | [18] | [19]
inactive: all other assays above

Oc1cccc(-c2c3nc(c(-c4cccc(O)c4)c4ccc([nH]4)c(-c4cccc(O)c4)c4nc(c(-c5cccc(O)c5)c5ccc2[nH]5)CC4)C=C3)c1
not listed: [5] | [6] | [7] | [11] | [12] | [13] | [17] | [20]
inactive: all other assays above
